The results in this text go back to PubChem BioAssay (NCATS).

Assay [1] is described as follows: Cellular Toxicity (caspase-3) Hek293 (AID 664).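 Note: cells exposed to compound for 16 h at 37 °C before readout.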 In outline: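 Cells plated, 5 hr at 37 °C; compounds added; 16 hr at 37 °C; Caspase-Glo 3/7 reagent, 20 min RT; luminescence read. Activation expressed relative to DMSO and 100 uM tamoxifen, AC50 by Hill model.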
Assay [2] in a line: Cellular Toxicity (caspase-3) N2a (AID 665).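 Note: compound exposure lasted 16 h at 37 °C before readout.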 An outline of the steps:
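N2a cells, 1500/well, 5 h settle at 37 °C; cpd 16 h, 37 °C; Caspase-Glo 3/7, 1 h RT; luminescence. Norm: DMSO = 0, 10 uM staurosporine = 100%. AC50, Hill fit.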

Assay [3] in a line: Cellular Toxicity (caspase-3) NIH 3T3 (AID 666).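 Note: caspase signal read after 16 h compound exposure.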 An outline of the steps:
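Luminescence from aminoluciferin released by caspase-3/7 cleavage of a peptide substrate served as read-out. Mouse fibroblast NIH 3T3 cells were exposed to compounds over a concentration range for 16 hours, and AC50 values came from standard Hill modelling.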

The nature of assay [4]: Cellular Toxicity (caspase-3) Renal Proximal Tubule (AID 667).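 Note: cells exposed to compound for 16 hours at 37 °C before detection.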 An outline of the steps: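 Primary rat proximal tubule cells, 1000/well, 5 h plating at 37 °C, then compound 16 h at 37 °C. Caspase-Glo 3/7 reagent, 1 h RT, luminescence. Normalized to DMSO (basal) and 10 uM staurosporine (100%); Hill-fit AC50.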
Assay [5] deals with Cytochrome P450 3A4 (Homo sapiens) (UniProt P08684). Nature of the assay: qHTS Assay for Inhibitors and Substrates of Cytochrome P450 3A4 (AID 884). Note: series mostly up to about 57 µM; nearly all actives have a fitted effect of over 50% in size. An outline of the steps:
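20 nM human CYP3A4 with 25 uM Luciferin-PPXE (at KM) in 200 mM KPO4, preincubated 10 min with compound; NADPH regeneration started a 60 min RT reaction. Luciferin detected by luminescence, normalized to 57 uM ketoconazole as full inhibition.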

The nature of assay [6]: Confirmation and Secondary Assay for Modulators of Hemoglobin Beta Chain Splicing at IVS2 654 locus (AID 910).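 Note: HeLa cells stably carrying EGFP split by mutant beta-globin IVS2-654 intron; per-well total GFP intensity by laser scanning cytometry after 2-day treatment.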 An outline of the steps: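 Readout: per-well total peak green fluorescence (488 nm ex, 500–520 nm em) from objects 5–250 µm, reflecting correct splicing of an EGFP-654 reporter. Compounds were applied for 2 days at 37 °C to overnight-plated HeLa EGFP-654 cells; controls were DMSO and 500 nM IVS2-654 PNA.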

The nature of assay [7]: Cell Viability - LYMP2-001 (AID 921). Note: series mostly up to about 92 µM; nearly all actives have a fitted effect of over 70% in size. An outline of the steps: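 Human lymphoblastoid cells (Coriell), 2500 per well, were preincubated 5 hr at 37 C, then exposed to compounds in complete medium for 24 hr at 37 C. Cellular ATP was read by CellTiter-Glo luminescence; AC50 from Hill fits of concentration-response data.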
Assay [8] can be described thus: Confirmation and Secondary Assay for Modulators of Hemoglobin Beta Chain Splicing at IVS2 705 locus (AID 930).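 Note: HeLa cells stably expressing the EGFP-705 splicing reporter; GFP fluorescence per well restored by corrected splicing of the IVS2-705 intron in EGFP; series mostly up to about 46 µM.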 An outline of the steps: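 Splice-correction reporter: EGFP cDNA split by beta-globin intron 2 bearing the 705 mutation, stably in HeLa. Compound incubation 2 days, 37C; fluorescent objects 5-250 µm summed per well.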
Assay [9] can be described thus: MultiTox-Fluor Cytotoxicity Assay - LYMP1-001 - Dead Cells (AID 946). In outline: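 Seed 2500 LYMP1-001 cells/well, incubate 5 hr at 37 C; add compound, 16 hr at 37 C; add MultiTox-Fluor reagent, 60 min RT; read dead-cell fluorescence Ex/Em=485/520. Normalize to DMSO and 15 uM tetraoctylammonium bromide.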
Assay [10] is described as follows: Cell Viability - LYMP1-002 - Assay at 16 hr (AID 948). An outline of the steps: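 Human lymphoblastoid cells (LYMP1-002), 2500/well, were preincubated 5 hr at 37 C, then exposed to compounds for 16 hr at 37 C in complete medium. Cellular ATP was read by CellTiter-Glo luminescence after 30 min at room temperature; AC50 from Hill fits.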
Assay [11] has as its target Guanine nucleotide-binding protein G(i) subunit alpha-1 (Homo sapiens) (UniProt P63096). Description: qHTS Assay for Inhibitors of RGS12 GoLoco Motif Activity (Green Fluorophore) (AID 879).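 Note: negative values mean loss of peptide binding seen as reduced polarization.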 An outline of the steps: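 Fluorescence polarization assay: 50 nM Gαi1 with 10 nM FITC-labeled RGS12 GoLoco peptide in 10 mM Tris pH 7.5, 150 mM NaCl, 0.1 mM GDP, 0.05% NP40, 10 min at room temperature with compound.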
A general note: Quantitative high-throughput screening tests each substance at several concentrations.

Assay [12] is described as follows: qHTS Assay for Identification of Small Molecule Agonists for Thrombopoietin (TPO) Signaling Pathway (AID 917). An outline of the steps:
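Murine Ba/F3 cells stably expressing human TPO receptor and a Glycoprotein IIb promoter–luciferase reporter were IL-3-starved overnight, then treated with compounds plus TPO (26 pM final, its EC50) for 24 hrs at 37 C; luminescence was read.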

For assay [13], the target named is Muscarinic acetylcholine receptor M1 (Rattus norvegicus) (UniProt P08482). Description: qHTS Assay for Antagonists of Acetylcholine Muscarinic M1 Receptor: Kinetic Measurement of Intracellular Calcium Response (AID 943).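 Note: Fluo-4 calcium signal as peak divided by basal fluorescence over 4 min; series mostly up to about 35 µM; nearly all actives have a fitted effect of over 75% in size.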 An outline of the steps: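 Rat M1-CHO cells, 2000/well, overnight → Fluo-4 no-wash dye with probenecid, 1 h 37C → compound 10 min, room temp → basal read 6 s → carbachol EC80 (100 nM) → 4 min kinetic read; peak/basal.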
Chain of Muscarinic acetylcholine receptor M1 (Rattus norvegicus) (P08482 whole entry, looked up): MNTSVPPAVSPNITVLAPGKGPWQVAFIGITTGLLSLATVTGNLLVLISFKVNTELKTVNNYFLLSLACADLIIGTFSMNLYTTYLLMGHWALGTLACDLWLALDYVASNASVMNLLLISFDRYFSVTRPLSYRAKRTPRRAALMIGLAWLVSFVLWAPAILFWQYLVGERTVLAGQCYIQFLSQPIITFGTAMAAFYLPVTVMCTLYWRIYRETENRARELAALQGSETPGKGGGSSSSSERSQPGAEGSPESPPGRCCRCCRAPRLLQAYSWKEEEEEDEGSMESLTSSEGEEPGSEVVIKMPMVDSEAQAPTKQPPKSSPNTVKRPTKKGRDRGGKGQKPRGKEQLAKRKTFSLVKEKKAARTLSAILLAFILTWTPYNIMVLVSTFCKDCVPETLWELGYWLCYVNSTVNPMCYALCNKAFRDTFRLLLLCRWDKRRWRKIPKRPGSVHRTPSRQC

Assay [14] has the same target. Description: qHTS Assay for Antagonists of Acetylcholine Muscarinic M1 Receptor: Measurement of IP-One Response (AID 944). Note: nearly all actives have a fitted effect of over 75% in size. In outline:
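M1-CHO (rat), 2000 cells/well, overnight recovery; cpd 10 min; carbachol EC80 (200 nM), 30 min, HEPES buffer + 50 mM LiCl pH 7.4; IP-One HTRF, Ex 337, Em 620/665 nm.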

Assay [15] deals with Pyruvate kinase (Leishmania mexicana) (UniProt Q27686). Description: qHTS Validation Assay for Inhibitors of Leishmania Mexicana Pyruvate Kinase (AID 945). An outline of the steps:
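The enzyme is a highly purified E451W mutant of LmPYK used at 0.2 nM. It converts 0.5 mM PEP and 0.1 mM ADP over 1 h at room temperature; product ATP is quantified by luciferase luminescence relative to DMSO controls.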

Assay [16] addresses Cytochrome P450 2D6 (Homo sapiens) (UniProt P10635). Description: qHTS Assay for Inhibitors and Substrates of Cytochrome P450 2D6 (AID 891). Note: potency is the fitted concentration of half-maximal effect; nearly all actives have a fitted effect of over 60% in size. In outline: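 Human CYP2D6 (5 nM) with 30 uM Luciferin-ME EGE (at Km) in 100 mM KPO4, compound preincubated 10 min, then NADPH regeneration system for 60 min at room temperature. Luciferin read by luminescence; normalized to 1.43 uM quinidine.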

In assay [17] the target is Cytochrome P450 2C19 (Homo sapiens) (UniProt P33261). Nature of the assay: qHTS Assay for Inhibitors and Substrates of Cytochrome P450 2C19 (AID 899). Note: nearly all actives have a fitted effect of over 60% in size. Note: potency is the fitted concentration of half-maximal effect. In outline:
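Reactions contain 5nM enzyme, 10uM Luciferin-H EGE (KM) and 50mM KPO4; compound preincubates 10 min at 37C, NADPH regeneration starts turnover for 60 min. Luminescence after detection reagent gives activity.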

Values without a mark were called inactive. Results filed as inconclusive are left out. The source made the active and inactive calls. Calls come from the whole dose curve; as a rule, active = well fitted curve in the direction sought with a large enough effect; inconclusive = small, poorly fitted or top-dose-only effect, or another doubt; inactive = no such curve, though single readings can be large; an effect the other way counts as inactive or inconclusive.

Chain of Cytochrome P450 2D6 (Homo sapiens) (P10635 whole entry, looked up): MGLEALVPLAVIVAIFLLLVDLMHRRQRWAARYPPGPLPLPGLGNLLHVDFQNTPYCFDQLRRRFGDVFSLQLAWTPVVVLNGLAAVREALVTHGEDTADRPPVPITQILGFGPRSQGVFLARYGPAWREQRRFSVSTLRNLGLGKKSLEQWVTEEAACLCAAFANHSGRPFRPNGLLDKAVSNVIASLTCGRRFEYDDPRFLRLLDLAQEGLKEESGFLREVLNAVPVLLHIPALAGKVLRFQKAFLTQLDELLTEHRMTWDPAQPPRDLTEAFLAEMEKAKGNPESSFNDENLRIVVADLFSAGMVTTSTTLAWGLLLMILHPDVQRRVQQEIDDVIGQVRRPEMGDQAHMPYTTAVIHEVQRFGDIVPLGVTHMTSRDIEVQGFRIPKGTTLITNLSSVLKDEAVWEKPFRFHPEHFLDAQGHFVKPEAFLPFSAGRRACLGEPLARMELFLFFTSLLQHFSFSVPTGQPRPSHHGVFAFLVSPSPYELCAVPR
Chain of Cytochrome P450 3A4 (Homo sapiens) (P08684 whole entry, looked up): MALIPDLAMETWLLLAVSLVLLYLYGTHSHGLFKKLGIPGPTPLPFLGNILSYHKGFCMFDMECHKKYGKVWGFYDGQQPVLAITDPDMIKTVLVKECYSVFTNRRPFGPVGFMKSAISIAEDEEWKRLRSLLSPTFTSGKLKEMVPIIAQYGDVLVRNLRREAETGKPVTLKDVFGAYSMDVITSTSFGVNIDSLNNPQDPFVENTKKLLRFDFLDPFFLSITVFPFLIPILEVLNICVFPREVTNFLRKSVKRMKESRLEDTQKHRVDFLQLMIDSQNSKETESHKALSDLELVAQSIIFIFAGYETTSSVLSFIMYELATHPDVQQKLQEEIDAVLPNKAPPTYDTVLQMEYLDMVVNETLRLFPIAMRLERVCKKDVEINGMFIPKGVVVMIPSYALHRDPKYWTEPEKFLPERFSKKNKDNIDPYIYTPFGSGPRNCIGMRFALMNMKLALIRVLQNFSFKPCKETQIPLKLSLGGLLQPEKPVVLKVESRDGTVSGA
Chain of Cytochrome P450 2C19 (Homo sapiens) (P33261 whole entry, looked up): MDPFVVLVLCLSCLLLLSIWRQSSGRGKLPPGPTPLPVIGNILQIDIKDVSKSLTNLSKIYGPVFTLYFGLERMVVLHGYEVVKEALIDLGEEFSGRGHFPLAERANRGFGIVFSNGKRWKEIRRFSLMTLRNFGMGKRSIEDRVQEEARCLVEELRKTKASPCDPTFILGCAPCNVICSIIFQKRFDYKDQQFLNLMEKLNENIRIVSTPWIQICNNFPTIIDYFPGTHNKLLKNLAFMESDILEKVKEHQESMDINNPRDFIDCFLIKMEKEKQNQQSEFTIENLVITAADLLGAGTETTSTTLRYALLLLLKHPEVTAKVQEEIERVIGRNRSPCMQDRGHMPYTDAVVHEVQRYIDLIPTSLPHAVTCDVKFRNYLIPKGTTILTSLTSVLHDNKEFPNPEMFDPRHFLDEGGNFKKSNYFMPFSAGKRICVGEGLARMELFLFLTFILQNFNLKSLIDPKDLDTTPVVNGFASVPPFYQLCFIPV
Chain of Guanine nucleotide-binding protein G(i) subunit alpha-1 (Homo sapiens) (P63096 whole entry, looked up): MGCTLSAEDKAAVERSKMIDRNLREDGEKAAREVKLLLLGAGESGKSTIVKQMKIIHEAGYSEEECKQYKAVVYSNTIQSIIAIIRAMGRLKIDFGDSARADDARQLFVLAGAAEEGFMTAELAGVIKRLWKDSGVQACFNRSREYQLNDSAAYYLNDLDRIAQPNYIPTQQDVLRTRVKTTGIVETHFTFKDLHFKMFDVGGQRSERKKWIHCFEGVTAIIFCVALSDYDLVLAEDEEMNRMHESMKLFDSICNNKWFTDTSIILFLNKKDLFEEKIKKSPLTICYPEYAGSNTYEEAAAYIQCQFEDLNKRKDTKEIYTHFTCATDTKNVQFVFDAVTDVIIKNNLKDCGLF
Chain of Pyruvate kinase (Leishmania mexicana) (Q27686 2-499 E452W): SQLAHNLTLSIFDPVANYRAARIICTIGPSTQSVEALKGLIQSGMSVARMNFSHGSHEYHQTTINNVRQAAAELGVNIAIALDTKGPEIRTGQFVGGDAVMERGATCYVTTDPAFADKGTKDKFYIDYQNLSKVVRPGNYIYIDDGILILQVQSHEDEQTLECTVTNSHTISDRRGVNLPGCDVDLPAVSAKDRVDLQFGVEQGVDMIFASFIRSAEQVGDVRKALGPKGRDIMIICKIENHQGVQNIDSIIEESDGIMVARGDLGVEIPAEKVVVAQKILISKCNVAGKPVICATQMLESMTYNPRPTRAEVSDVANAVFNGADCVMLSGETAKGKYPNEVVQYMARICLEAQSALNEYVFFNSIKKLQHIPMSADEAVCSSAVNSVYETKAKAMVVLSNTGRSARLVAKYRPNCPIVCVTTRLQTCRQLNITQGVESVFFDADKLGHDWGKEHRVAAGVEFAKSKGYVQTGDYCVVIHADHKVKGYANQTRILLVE

For the molecule `Cc1cc(=O)[nH]c(=S)[nH]1`, the call in assay [1], in assay [2], in assay [3], in assay [4], in [5] and in assay [6] was inactive. Besides, the molecule was classed as inactive in [7], in assay [8], in [9] and in [10].

As for `CCCC(O)C(CC)CO` (stereo not drawn), the molecule was classed as inactive in assay [1], in assay [2], in [3], in [4], in assay [5] and in assay [7]. The outcome in assay [9] and in assay [10] was inactive.

As for `Cc1[nH]c(C)c(Cl)c(=O)c1Cl`, the call in [5], in [6] and in assay [8] was inactive.

Regarding `CN1C(C)(C)CCCC1(C)C`, the molecule was called inactive in assay [11], in [6], in assay [12], in [8], in [13] and in assay [14]. The outcome in [15] was inactive.

For the molecule `CCCCOC(=O)c1ccc(N)cc1`, the outcome in assay [1], in assay [2], in [3], in [4], in assay [6] and in [7] was inactive. Also, the call in assay [8], in assay [9] and in [10] was inactive.

Consider `CC(=O)Nc1ccccc1`, for which the molecule was classed as inactive in assay [1], in assay [2], in assay [3], in [4], in assay [5] and in assay [6]. For the same molecule, the result in assay [7], in assay [8], in assay [9] and in assay [10] was inactive.

Consider `Cc1ccsc1/C=C/C1=NCCCN1C`, for which the molecule was called inactive in [6] and in assay [8].

For `CC(=O)SC[C@@H](Cc1ccccc1)C(=O)NCC(=O)OCc1ccccc1`, the Potency was 316 nM (active) in [16] and 126 nM (active) in assay [17].

For `Cc1cccc(C(=O)O)c1O`, the molecule was called inactive in assay [5], in assay [6] and in [8].

In the case of `Cc1c(NC(=O)c2cccnc2)c(=O)n(-c2ccccc2)n1C`, the molecule was classed as inactive in assay [6] and in assay [8].

Take `CC[N+](CC)(CC(=O)Nc1c(C)cccc1C)Cc1ccccc1`: the Potency in assay [16] is 7.9 nM (active).

In the case of `Cc1cc(NC(=O)C2=C(O)c3ccccc3S(=O)(=O)N2C)no1`, the result in assay [5], in [6] and in assay [8] was inactive.

As for `Nc1ccc(C(=O)Oc2ccccc2)c(O)c1`, the call in assay [6] and in assay [8] was inactive.

In the case of `CCc1cccc(CC)c1NC(=O)CN(CC(=O)O)CC(=O)O`, the Potency entry in assay [17] was “inactive”.

Take `CN1CCCN=C1COC(=O)C(O)(c1ccccc1)C1CCCCC1` (stereo not drawn): the molecule was classed as inactive in assay [6] and in assay [8].

As for `CCN(CC)CCOC(=O)C(c1ccccc1)c1ccccc1`, the Potency in assay [16] was 5010 nM (active). For the same molecule, the outcome in assay [6] and in assay [8] was inactive.
